Screening results (PubChem)
Hits are enriched below; roughly 9% of the tested compounds scored in any of these assays.
ALOX12 inh = Primary qHTS assay for inhibitors of human arachidonate 12S-lipoxygenase (ALOX12): Round 2. actives 1.1% (n = 580,000). purified 12hLO, xylenol orange hydroperoxide absorbance. Polyunsaturated fatty acid lipoxygenase ALOX12 (Homo sapiens), P18054. Potency, µM (highest dose often 108 µM), inactives show at the top dose activity change, negative = inhibition, hits mostly inhibitors. AID 1671190, 2021; note: potency is the fitted concentration of half-maximal effect; % is set by controls: 0 for no effect and ±100 for the full control effect
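Hydroperoxide product was detected by ferrous iron/xylenol orange as the 573 to 405 nm absorbance ratio. Arachidonic acid at 40 uM (final) was turned over for 30 min at room temperature by 150 nM human 12hLO, pH 7.0 Hepes buffer, after 15 min compound preincubation.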
JMJD2A Tudor = qHTS Assay for Inhibitors of JMJD2A-Tudor Domain; Lysine-specific demethylase 4A (Homo sapiens), O75164; AlphaScreen JMJD2A-Tudor / H3K4me3 peptide binding; Potency, µM (highest dose often 114 µM), inactives show at the highest dose activity change, negative = inhibition, actives largely listed as inhibitors; actives 4.4% (n = 390,000); AID 504339, 2011; note: potency is the fitted concentration of half-maximal effect; % is set by controls: 0 for no effect and ±100 for the full control effect; nearly all actives have a fitted effect of over 50% in size
PLK1 PBD block = qHTS for Inhibitors of PLK1-PDB (polo-like kinase 1 - polo-box domain): Primary Screen. Serine/threonine-protein kinase PLK1 (Homo sapiens), P53350. Plk1 PBD binding of FITC phosphopeptide, fluorescence polarization. Potency, µM, without a hit: max response, negative = inhibition, hits mostly inhibitors. actives 2.8% (n = 360,000). AID 720504, 2013; note: potency is the fitted concentration of half-maximal effect; series mostly up to about 57 µM; % is set by controls: 0 for no effect and ±100 for the full control effect; nearly all actives have a fitted effect of over 65% in size
Target sequence (P53350 whole entry, looked up, the tested form may be a part): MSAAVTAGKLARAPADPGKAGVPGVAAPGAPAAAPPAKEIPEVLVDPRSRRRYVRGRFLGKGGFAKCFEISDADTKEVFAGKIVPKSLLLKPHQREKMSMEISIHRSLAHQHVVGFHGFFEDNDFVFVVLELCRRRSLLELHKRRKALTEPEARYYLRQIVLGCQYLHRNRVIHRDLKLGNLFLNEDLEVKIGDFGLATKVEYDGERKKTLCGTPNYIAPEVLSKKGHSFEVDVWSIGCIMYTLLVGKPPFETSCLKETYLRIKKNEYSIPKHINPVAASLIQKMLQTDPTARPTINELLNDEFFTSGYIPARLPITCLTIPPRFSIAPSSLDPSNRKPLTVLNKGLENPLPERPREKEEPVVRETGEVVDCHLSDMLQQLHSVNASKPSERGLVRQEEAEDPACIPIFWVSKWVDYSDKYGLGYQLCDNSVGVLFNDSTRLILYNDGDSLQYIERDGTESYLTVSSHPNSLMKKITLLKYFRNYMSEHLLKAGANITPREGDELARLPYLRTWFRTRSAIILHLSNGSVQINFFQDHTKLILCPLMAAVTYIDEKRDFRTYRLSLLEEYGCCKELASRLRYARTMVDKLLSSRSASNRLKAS
G9a block = qHTS Assay for Inhibitors of Histone Lysine Methyltransferase G9a; Potency, µM (series often up to 102 µM), without a hit: at the top dose activity, negative = inhibition, hits mostly inhibitors; Histone-lysine N-methyltransferase EHMT2 (Homo sapiens), Q96KQ7; G9a H3K9 monomethylation, AlphaScreen, 2 h; actives 8.8% (n = 350,000); note: potency is the fitted concentration of half-maximal effect; % is set by controls: 0 for no effect and ±100 for the full control effect; nearly all actives have a fitted effect of over 75% in size
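Readings reflect AlphaScreen signal from monomethyl-H3K9 antibody detection. HMT at 20 nM; substrate b-H3K9 500 nM; cofactor SAM 20 uM; 2 h RT reaction; compounds tested as titrations in qHTS with 15 min preincubation.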
HP1b chromo inh = HTS for Inhibitors of HP1-beta Chromodomain Interactions with Methylated Histone Tails; Chromobox protein homolog 1 (Homo sapiens), P83916; AlphaScreen HP1-beta / biotin-H3K9me3 peptide binding; Potency, µM (highest dose often 114 µM), for inactives: top-dose activity change, negative = inhibition, most hits filed as inhibitors; actives 0.56% (n = 390,000); AID 540317, 2011; note: potency is the fitted concentration of half-maximal effect; nearly all actives have a fitted effect of over 70% in size
Target sequence (P83916 whole entry, looked up): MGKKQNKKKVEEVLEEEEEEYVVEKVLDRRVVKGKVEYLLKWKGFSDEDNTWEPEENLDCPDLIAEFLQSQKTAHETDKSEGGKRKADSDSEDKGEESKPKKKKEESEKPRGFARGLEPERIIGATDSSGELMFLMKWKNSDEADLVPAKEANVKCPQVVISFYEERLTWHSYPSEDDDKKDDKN
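AlphaScreen: HP1-beta (50 nM) preformed 30 min with biotin-H3(1-18)K9me3 peptide (50 nM) in PBS pH 7.4, 0.01% Tween-20. Compound added for 30 min at RT, then streptavidin donor/nickel chelate acceptor beads (10 ug/mL) for 30 min.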
BAZ2B block = qHTS Assay for Inhibitors of BAZ2B | AID 504333, 2011 | Bromodomain adjacent to zinc finger domain protein 2B (Homo sapiens), Q9UIF8 | Potency, µM (titrated, usually from 114 µM), for the others: top-dose activity change, negative = inhibition, actives largely listed as inhibitors | AlphaScreen BAZ2B-H3K14Ac peptide displacement | actives 4.4% (n = 360,000); note: potency is the fitted concentration of half-maximal effect; % is set by controls: 0 for no effect and ±100 for the full control effect; nearly all actives have a fitted effect of over 60% in size
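Multi-concentration screen (max 110 uM) measuring displacement of acetylated histone H3 peptide from BAZ2B by AlphaScreen, using 50 nM protein, 50 nM peptide and 10 ug/mL streptavidin donor plus Ni-chelate acceptor beads.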
ME-1 prolif = qHTS Assay for Compounds Blocking the Interaction Between CBF-beta and RUNX1 for the Treatment of Acute Myeloid Leukemia: ME-1 cellular proliferation | shares compounds with BAZ2B block | ME-1 cell proliferation, ATP luminescence, 48 h | Potency, µM (doses to about 56.1 µM), for the others: top-dose activity change, negative = inhibition, usual class: inhibitors | actives 20% (n = 140)
The depositor's hits bear a star; ? = inconclusive; . = no result shown; [ ] = remark or other dose. Calls come from the whole dose curve; as a rule, active = well fitted curve in the direction sought with a large enough effect; inconclusive = small, poorly fitted or top-dose-only effect, or another doubt; inactive = no such curve, though single readings can be large; an effect the other way counts as inactive or inconclusive.

SMILES	ALOX12 inh	JMJD2A Tudor	PLK1 PBD block	G9a block	HP1b chromo inh	BAZ2B block	others
N#C/C(=C\c1ccccc1OCc1ccc(C(=O)O)cc1)C(=O)Nc1ccc(O)cc1	-6.2%	-11.3%[11.4 µM]	?	50.1µM*	?	-33.1%
O=C(c1ccc2c(c1)OCO2)N1CCN(c2ccccn2)CC1	-6.0%	-19.5%[57.1 µM]	21.2µM*	8.1%[59 µM]	?	4.1%
COc1ccc2nc(NC(=O)CSc3nc(C)cc(C)n3)sc2c1	-5.2%	-27.1%	-18.1%	?	30.4%	-0.2%
COc1ccc(C)cc1NC(=O)CN1CCN(c2ccccn2)CC1	8.9%	?	26.7µM*	6.5%	-8.3%	-14.0%
COc1ccc(/C=N/n2cnc3c(sc(=S)n3-c3ccccc3)c2=O)cc1	5.4%	-12.9%	-17.8%	48.3%	61.7%	8.3%
O=C1C(=C(c2ccccc2)c2ccccc2)C(Cl)C(Cl)(Cl)c2ccccc21 (stereo not drawn)	10µM*	.	.	.	.	.
[O-]/C(=C(\C(=S)Nc1ccccc1F)[n+]1ccccc1)c1ccc(OC(F)F)cc1	2.3%	-19.1%[11.4 µM]	?	50.1µM*	11.2%	-24.6%
CCCN(CCC)C(=O)c1cc2sc3ccccc3c2s1	5.01µM*	.	.	.	.	.
C(#Cc1ccccc1)C[N+]1(CC#Cc2ccccc2)CCCCC1	-1.0%	44.7µM*	26.7µM*	-32.6%	4.7%	-38.3%
CCOc1ccc(NC(=O)NCc2ccc3c(c2)OCO3)cc1	4.0%	-10.6%	0.3%	24.3%	35.5%	-35.6%
Oc1ccc2ccccc2c1CNc1ccccc1	?	?	3.36µM*	.	-28.5%[57 µM]	.
COc1ccc(N2CCN(C(=O)c3ccc(C)c(NC(=O)C4=C(C)OCCS4)c3)CC2)cc1	-28.1%	?	-18.0%	39.8µM*	22.5%	44.7µM*
COc1cc(-c2nc3ccccn3c2/N=C/c2ccc(F)cc2)ccc1O	-28.9%	?	-4.6%	35.5µM*	?	?
COC(=O)c1ccc2nc(NC(=O)CN3C(=O)CCC3=O)sc2c1	-28.1%	-21.2%[11.4 µM]	11.9µM*	-6.6%[2.33 µM]	-6.2%	56.2µM*
Cc1sc(NC(=O)C2CCCCC2C(=O)O)c(C(N)=O)c1-c1ccc(C(C)C)cc1 (stereo not drawn)	6.5%	-26.5%	-21.3%	34.0%[59 µM]	2.6%	-37.1%
CC(C)CCC1(CCNC(C)c2cccs2)CCOC(C)(C)C1 (stereo not drawn)	-13.1%	-16.4%	-1.3%	4.2%[59 µM]	31.9%	-4.3%
Oc1ccccc1/C=N/Nc1ncc(Br)cn1	11.0%	-11.7%	0.5%	12.0%[59 µM]	30.0%	-33.2%	ME-1 prolif=35.5µM*
C=CCN(C(=O)CSC1=NC(=O)CN1C(C)=O)c1nc(C)c(-c2ccccc2)s1	-8.5%	?	?	39.8µM*	7.7%	35.5µM*
CCCC(=O)N(Cc1cc2cc(C)ccc2[nH]c1=O)c1ccccc1OC	21.1%	-13.2%	-4.6%	2.5%[12.7 µM]	1.3%	-0.5%
O=C(Cc1ccc(S(=O)(=O)N2CCOCC2)s1)N1CCN(S(=O)(=O)c2ccc(Cl)cc2)CC1	5.9%	-14.4%	-6.4%	-16.3%[12.7 µM]	31.6%	-16.7%
O=[N+]([O-])c1ccc(S(=O)(=O)N2CCN(C3CCN(Cc4ccccc4)CC3)CC2)cc1	?	1.78µM*	4.4%	31.6µM*	50.1µM*	28.2µM*
Cc1ccc(NC(=O)c2csnn2)c(C)c1	0.0%	-18.1%[57.1 µM]	-9.7%	14.1µM*	63.2%	3.7%
Cc1cc2c(cc(C(=O)OCC(=O)NC3CCCCC3)n2C)o1	11.3%	22.4µM*	26.7µM*	.	-28.9%[57 µM]	.
O=C(CN(Cc1ccc(F)cc1)C(=O)c1csnn1)NCc1ccccc1	3.2%	-4.1%	3.6%	2.1%	14.5%	-0.1%
O=C(c1ccsc1)N1CC(Oc2ccc(-c3nc(-c4ccccc4)no3)cc2)C1	0.8%	.	.	.	.	.
SMILES	ALOX12 inh	JMJD2A Tudor	PLK1 PBD block	G9a block	HP1b chromo inh	BAZ2B block	others
CCOC(=O)c1cccn1C1C(=O)N(Cc2ccc(C(F)(F)F)cc2)c2ccccc21 (stereo not drawn)	-11.4%	.	.	.	.	.
CCCNC(=O)NCC1c2cc(OC)c(OC)cc2CCN1C(=O)NC(C)C (stereo not drawn)	23.8%	.	.	.	.	.
CCOc1cc(C2NC(=O)N(C)C(C)=C2C(=O)OC)cc(Br)c1O (stereo not drawn)	?	1.5%	-0.2%	?	24.9%	0.0%
CC1=CC(C)(C)n2c(O)c(N=NC(N)=S)c3c(C)c(C)cc1c32	0.0%	-20.1%	1.8%	?	20.3%	?
CCOC(=O)C1=C(CC)OC(N)=C(C#N)C1c1cccs1 (stereo not drawn)	?	-16.3%	-9.5%	50.1µM*	21.0%	-23.8%
COc1cc(/C=C(\C#N)c2nc3ccccc3n2C)cc(OC)c1O	?	-26.2%	68.0%	22.4µM*	1.7%	-35.7%
CN(C)CC[C@H](c1ccc(Cl)cc1)c1ccccn1	?	.	.	22.1%[21.5 µM]	.	.
COC(=O)c1ccc(COC(=O)c2ccccc2OC)cc1	-21.9%	44.2%	-0.8%	43.4%[59 µM]	57.4%	36.9%
CCN(CC(=O)NCc1ccc(Cl)cc1)C(=O)c1cccc(S(=O)(=O)Nc2ccc(OC)cc2)c1	6.8%	-13.1%	-1.7%	10.3%	6.0%	-5.2%
CCCCNC(=S)NC(=O)c1ccccc1Br	0.0%	-2.7%	-1.8%	-14.5%[59 µM]	39.3%	10.4%
COc1ccc(CCC(=O)N2CCC3(CC2)NC(=O)N(c2cccc(F)c2)N3)cc1	5.01µM*	.	.	.	.	.
CCCN1CCn2c(nc3cc(NC(=O)c4ccc(OC)c(OC)c4)ccc32)C1	60.7%	.	.	.	.	.
COc1ccc(/C=C/c2nc(=O)c3ccccc3o2)cc1	-3.9%	.	.	.	.	.
Oc1ccccc1CN1CCN(C(O)(c2ccccc2)c2ccccc2)CC1	?	-16.7%	1.4%	35.5µM*	2.4%	50.1µM*
C[C@@H]1CN([C@H](C)CO)C(=O)c2cc(NC(=O)c3ccncc3)ccc2O[C@@H]1CN(C)C(=O)Nc1ccccc1	?	50.1µM*	-25.3%	.	4.5%	.
O=C1C=C(N2CCCCC2)C2(CCCCC2)O1	-8.1%	-6.1%	0.0%	7.8%	33.8%	-19.6%
COC(=O)c1ccc(C2/C(=C(/O)c3ccc(Cl)cc3)C(=O)C(=O)N2C2CCS(=O)(=O)C2)cc1 (stereo not drawn)	?	89.1µM*	-3.4%	44.7µM*	-15.6%	?
Cc1cc(C)cc(Oc2nn[nH]n2)c1	-3.0%	-15.6%	0.8%	-8.5%	26.7%	-30.7%
S=c1nc(-c2csc3c2CCCC3)[nH][nH]1	?	?	26.7µM*	16.0%[0.501 µM]	?	-3.4%
